# Experimental data: article PMC7862700, “An all-to-all approach to the identification of sequence-specific readers for epigenetic DNA modifications on cytosine”
# Legend:
# Assay in all cases: DAPPL (digital affinity profiling via proximity ligation, sequencing); 10 mM Tris-HCl pH 7.5, 50 mM NaCl, 1 mM DTT, 4% glycerol, room temperature, 30 min; GST-TFs on glutathione beads, 16-mer random dsDNA library, 0.1% formaldehyde crosslink after washing; high values mean tight binding
# Details in all cases: protein: recombinant; tags: N-terminal GST; dsDNA, one strand shown
# ETV1 = ETV1 (Homo sapiens, UniProt P50549 1-477)
# Sequence of ETV1 (P50549 whole entry, the tested form may be a part): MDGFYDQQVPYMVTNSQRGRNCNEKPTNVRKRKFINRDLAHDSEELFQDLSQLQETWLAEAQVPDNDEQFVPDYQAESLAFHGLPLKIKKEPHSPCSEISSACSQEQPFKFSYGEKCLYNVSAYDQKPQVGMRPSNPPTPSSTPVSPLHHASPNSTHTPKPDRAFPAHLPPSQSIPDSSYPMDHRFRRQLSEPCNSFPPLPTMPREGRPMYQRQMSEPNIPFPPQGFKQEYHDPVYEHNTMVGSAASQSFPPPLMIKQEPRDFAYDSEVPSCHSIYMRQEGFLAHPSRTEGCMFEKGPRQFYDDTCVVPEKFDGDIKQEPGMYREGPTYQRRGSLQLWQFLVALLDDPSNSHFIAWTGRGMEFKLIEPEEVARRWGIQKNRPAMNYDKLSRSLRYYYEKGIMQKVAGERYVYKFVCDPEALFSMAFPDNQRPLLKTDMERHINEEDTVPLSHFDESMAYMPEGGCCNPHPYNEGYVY
# Method in brief: (§1)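 Binding signal is given per hexamer as its read frequency for a factor divided by its frequency in the tag-only sample. GST-fused human transcription factors were expressed in yeast, captured on glutathione beads, barcoded with DNA and pooled with that sample, then incubated with 200 nmole of a 16-mer random double-stranded DNA library in Tris/NaCl/DTT/glycerol buffer for 30 min at room temperature. The pools were then washed, crosslinked, proximity-ligated, amplified by PCR and sequenced on an Illumina NextSeq500.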
# ERF = molecular target: T1, ERF (Homo sapiens, UniProt P50548 1-548)
# T1 sequence: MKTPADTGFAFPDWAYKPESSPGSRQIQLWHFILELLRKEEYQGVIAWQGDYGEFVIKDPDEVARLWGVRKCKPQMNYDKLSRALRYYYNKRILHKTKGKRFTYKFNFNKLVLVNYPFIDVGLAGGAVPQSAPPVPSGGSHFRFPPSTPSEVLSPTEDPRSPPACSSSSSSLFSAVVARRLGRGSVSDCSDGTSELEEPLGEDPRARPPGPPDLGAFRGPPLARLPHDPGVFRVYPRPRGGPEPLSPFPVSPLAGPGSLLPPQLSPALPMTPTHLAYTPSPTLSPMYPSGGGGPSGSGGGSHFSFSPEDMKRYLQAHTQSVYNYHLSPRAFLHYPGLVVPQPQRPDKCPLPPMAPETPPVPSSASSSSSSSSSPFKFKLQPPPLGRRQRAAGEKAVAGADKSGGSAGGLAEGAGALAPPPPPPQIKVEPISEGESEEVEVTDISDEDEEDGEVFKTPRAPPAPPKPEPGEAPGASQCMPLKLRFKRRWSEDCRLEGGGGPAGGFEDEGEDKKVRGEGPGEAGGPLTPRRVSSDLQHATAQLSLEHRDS
# Method in brief: as §1
# ETV3L = molecular target: T2, ETV3L (Homo sapiens, UniProt Q6ZN32 1-361)
# T2 sequence: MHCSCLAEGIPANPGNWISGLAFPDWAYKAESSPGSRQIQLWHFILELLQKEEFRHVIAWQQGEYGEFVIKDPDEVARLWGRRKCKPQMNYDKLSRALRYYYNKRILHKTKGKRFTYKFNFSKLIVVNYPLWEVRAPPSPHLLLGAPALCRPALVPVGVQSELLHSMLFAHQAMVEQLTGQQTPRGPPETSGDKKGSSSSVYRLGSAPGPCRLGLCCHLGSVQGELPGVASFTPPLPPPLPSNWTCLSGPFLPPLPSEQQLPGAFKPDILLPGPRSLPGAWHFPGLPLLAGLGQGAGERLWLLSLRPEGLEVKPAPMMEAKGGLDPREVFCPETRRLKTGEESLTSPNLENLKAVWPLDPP
# Method in brief: as §1
# ETS2 = molecular target: T3, ETS2 (Homo sapiens, UniProt P15036 1-469)
# T3 sequence: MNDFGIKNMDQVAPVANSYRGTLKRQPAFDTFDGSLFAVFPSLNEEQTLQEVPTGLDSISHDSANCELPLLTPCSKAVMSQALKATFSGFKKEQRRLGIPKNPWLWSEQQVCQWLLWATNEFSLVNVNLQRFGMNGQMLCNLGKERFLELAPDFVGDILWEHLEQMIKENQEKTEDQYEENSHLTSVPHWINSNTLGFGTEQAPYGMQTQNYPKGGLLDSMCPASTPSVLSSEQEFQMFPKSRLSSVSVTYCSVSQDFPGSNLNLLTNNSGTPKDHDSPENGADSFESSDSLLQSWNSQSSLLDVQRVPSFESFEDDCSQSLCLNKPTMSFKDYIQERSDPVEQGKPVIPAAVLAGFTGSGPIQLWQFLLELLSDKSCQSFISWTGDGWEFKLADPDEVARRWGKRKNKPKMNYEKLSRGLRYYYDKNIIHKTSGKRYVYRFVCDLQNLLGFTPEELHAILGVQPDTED
# Method in brief: as §1
# SPDEF = molecular target: T4, SPDEF (Homo sapiens, UniProt O95238 1-335)
# T4 sequence: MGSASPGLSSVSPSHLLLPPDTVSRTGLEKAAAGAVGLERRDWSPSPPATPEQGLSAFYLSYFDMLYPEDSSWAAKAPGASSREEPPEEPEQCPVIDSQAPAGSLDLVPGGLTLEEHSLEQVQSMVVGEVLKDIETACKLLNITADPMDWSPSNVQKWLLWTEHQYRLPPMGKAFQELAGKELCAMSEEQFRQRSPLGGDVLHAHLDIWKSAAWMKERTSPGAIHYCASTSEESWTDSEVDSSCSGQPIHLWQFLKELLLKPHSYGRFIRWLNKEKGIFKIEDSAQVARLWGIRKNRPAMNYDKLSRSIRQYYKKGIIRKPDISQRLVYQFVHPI
# Method in brief: as §1
# ETV7 = molecular target: T5, ETV7 (Homo sapiens, UniProt Q9Y603 1-341)
# T5 sequence: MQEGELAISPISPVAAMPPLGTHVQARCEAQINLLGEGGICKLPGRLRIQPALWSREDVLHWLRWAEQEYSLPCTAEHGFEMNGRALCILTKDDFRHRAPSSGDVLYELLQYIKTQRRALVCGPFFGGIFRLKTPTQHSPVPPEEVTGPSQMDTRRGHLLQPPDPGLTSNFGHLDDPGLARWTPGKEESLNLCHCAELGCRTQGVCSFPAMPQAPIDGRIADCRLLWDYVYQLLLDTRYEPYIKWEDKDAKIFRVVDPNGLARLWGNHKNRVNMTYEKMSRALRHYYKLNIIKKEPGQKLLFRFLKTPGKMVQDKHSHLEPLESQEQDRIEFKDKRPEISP
# Method in brief: as §1
# ELF5 = molecular target: T6, ELF5 (Homo sapiens, UniProt Q9UKW6-2 1-255)
# T6 sequence: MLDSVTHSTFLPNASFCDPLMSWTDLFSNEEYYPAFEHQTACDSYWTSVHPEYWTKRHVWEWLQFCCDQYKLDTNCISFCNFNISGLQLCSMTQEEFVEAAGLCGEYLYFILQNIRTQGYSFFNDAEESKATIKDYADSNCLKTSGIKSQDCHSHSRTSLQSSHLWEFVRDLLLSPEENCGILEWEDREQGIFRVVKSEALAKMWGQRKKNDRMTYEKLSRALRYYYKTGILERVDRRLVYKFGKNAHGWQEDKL
# Method in brief: as §1
# ETV3 = molecular target: T7, ETV3 (Homo sapiens, UniProt P41162-2 1-143)
# T7 sequence: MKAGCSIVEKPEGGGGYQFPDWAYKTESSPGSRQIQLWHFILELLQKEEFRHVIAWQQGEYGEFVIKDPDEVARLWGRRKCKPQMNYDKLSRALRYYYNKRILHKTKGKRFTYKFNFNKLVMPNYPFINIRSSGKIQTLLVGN
# Method in brief: as §1
# ETV6 = ETV6 (Homo sapiens, UniProt P41212 1-452)
# Sequence of ETV6 (P41212 whole entry): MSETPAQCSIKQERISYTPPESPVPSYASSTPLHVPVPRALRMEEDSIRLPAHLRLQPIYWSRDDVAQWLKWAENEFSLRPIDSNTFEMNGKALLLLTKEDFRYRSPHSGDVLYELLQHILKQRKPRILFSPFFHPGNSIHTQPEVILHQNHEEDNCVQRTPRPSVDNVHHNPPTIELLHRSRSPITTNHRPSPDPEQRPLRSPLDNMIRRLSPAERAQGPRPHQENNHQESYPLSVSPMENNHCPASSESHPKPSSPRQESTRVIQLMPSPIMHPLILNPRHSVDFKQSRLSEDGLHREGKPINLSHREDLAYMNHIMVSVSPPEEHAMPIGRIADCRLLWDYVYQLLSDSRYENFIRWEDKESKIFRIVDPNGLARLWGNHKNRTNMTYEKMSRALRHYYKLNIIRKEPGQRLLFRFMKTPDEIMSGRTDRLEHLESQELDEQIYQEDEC
# Method in brief: as §1
sequence,measurement,setting,value
TATTTA,binding signal,ETV1,"1.51 fold enrichment (6-mer frequency, TF over GST control)"
same,binding signal,ERF,"1.65 fold enrichment (6-mer frequency, TF over GST control)"
same,binding signal,ETV3L,"1.44 fold enrichment (6-mer frequency, TF over GST control)"
same,binding signal,ETS2,"1.55 fold enrichment (6-mer frequency, TF over GST control)"
same,binding signal,SPDEF,"1.47 fold enrichment (6-mer frequency, TF over GST control)"
same,binding signal,ETV7,"1.45 fold enrichment (6-mer frequency, TF over GST control)"
same,binding signal,ELF5,"1.37 fold enrichment (6-mer frequency, TF over GST control)"
same,binding signal,ETV3,"1.41 fold enrichment (6-mer frequency, TF over GST control)"
same,binding signal,ETV6,"1.43 fold enrichment (6-mer frequency, TF over GST control)"
